33 molecules from PubChem BioAssay (NCATS) can be followed below.

Inconclusive results are not listed. A number with no mark means an inactive call. The source made the active and inactive calls. Unless noted, calls come from the whole dose curve; as a rule, active = well fitted curve in the direction sought with a large enough effect; inconclusive = small, poorly fitted or top-dose-only effect, or another doubt; inactive = no such curve, though single readings can be large; an effect the other way counts as inactive or inconclusive. Where a SMILES comes first, the peptide text is derived from it. [ ]: non-standard residue; d: D form. pGlu = O=C1CC[C@@H](C(=O)O)N1

In experiment [1] the target is Calcium and integrin-binding protein 1 (Homo sapiens) (UniProt Q99828). In words: Primary qHTS for Identification of Calcium Integrin Binding Protein 1 (CIB1) Competitor (AID 1508620).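 Note: GST tagged CIB1 binding a fluorescein labelled alphaIIb integrin peptide tracer; top concentration of the series differs between compounds; % is set by controls: 0 for no effect and ±100 for the full control effect.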 In a few lines:
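Fluorescence polarization competition: CIB1-GST (1 uM final) preincubated with compound 15 min at room temperature, then FITC-labeled alphaIIb peptide (100 nM final) added for another 15 min. Polarization read at Ex 480/Em 540.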
In general terms: In qHTS, concentration-response curves come from the screen itself.

Experiment [2] is described as follows: Primary qHTS for small molecule stabilizers of the endoplasmic reticulum resident proteome: Secreted ER Calcium Modulated Protein (SERCaMP) assay (AID 1508630). Note: % is set by controls: 0 for no effect and ±100 for the full control effect. In a few lines: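 GLuc-SERCaMP-expressing SH-SY5Y cells, pretreated 16 h with compound, are challenged with thapsigargin to empty ER calcium stores; after 4 h, coelenterazine is added directly to the medium and luminescence is imaged.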

Experiment [3] in a line: A High-Content qHTS Against Drug Library for the Identification of Small Molecules that Inhibit DYT1 Early Onset Primary Dystonia-Associated Cell Pathology (AID 1645839; calls by dose curve; note: potency is the fitted concentration of half-maximal effect; for % pathology change, negative = correction: series mostly up to about 46 µM). The method, boiled down:
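Readout: %pathology, the punctate EGFP-TorsinA distribution from imaging, as the primary channel and cell count as the toxicity counterscreen. HEK293 Flp-In cells expressing delE TorsinA were induced with tetracycline and treated with compound for 48 h.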

The target in experiment [4] is Cytochrome P450 2D6 (Homo sapiens) (UniProt P10635). The experiment is described as follows: Cytochrome P450 family 2 subfamily D member 6 (CYP2D6) small molecule antagonists: luciferase biochemical (cell-free) qHTS assay (AID 1645840; active = well fitted curve in the direction sought with a large enough effect in the repeat runs; an effect the other way counts as inactive or inconclusive; note: nearly all actives have a fitted effect of over 55% in size; note: potency is the fitted concentration of half-maximal effect; for activity change, negative = inhibition: series mostly up to about 57 µM; % is set by controls: 0 for no effect and ±100 for the full control effect). The method, boiled down: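 P450-Glo luminescent screen: recombinant CYP2D6 enzyme–proluciferin substrate mix preincubated with compound 10 min at room temperature, then NADPH regeneration added for 1 h at room temperature. Detection reagent added for 20 min; luciferin light read as relative luminescence units.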
Chain of Cytochrome P450 2D6 (Homo sapiens) (P10635 whole entry, looked up): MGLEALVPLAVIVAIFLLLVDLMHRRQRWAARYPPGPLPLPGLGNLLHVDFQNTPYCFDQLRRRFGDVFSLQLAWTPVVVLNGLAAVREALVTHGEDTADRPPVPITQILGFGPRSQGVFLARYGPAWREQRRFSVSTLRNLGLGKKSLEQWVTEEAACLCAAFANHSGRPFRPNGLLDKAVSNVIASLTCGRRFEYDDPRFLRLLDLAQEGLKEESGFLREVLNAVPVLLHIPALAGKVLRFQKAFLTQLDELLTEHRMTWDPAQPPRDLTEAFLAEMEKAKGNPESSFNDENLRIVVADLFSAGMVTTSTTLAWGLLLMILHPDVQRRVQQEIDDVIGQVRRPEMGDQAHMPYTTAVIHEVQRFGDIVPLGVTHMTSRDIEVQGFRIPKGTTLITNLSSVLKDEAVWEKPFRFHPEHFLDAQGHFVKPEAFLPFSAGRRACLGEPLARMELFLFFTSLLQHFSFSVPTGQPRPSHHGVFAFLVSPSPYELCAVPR

The target in experiment [5] is Cytochrome P450 2C9 (Homo sapiens) (UniProt P11712). In words: Cytochrome P450 family 2 subfamily C member 9 (CYP2C9) small molecule antagonists: luciferase biochemical (cell-free) qHTS assay (AID 1645842; active = well fitted curve in the direction sought with a large enough effect in the repeat runs; an effect the other way counts as inactive or inconclusive; note: nearly all actives have a fitted effect of over 55% in size; note: potency is the fitted concentration of half-maximal effect; for activity change, negative = inhibition: series mostly up to about 57 µM; % is set by controls: 0 for no effect and ±100 for the full control effect). The method, boiled down: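 Luminescence, after 20 min with luciferin detection reagent, reflected CYP2C9 turnover during a 1 h NADPH-driven reaction at 37C. Enzyme-substrate mix contained 0.4% bovine serum albumin and was preincubated with compound 10 min at room temperature.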
Chain of Cytochrome P450 2C9 (Homo sapiens) (P11712 whole entry, looked up): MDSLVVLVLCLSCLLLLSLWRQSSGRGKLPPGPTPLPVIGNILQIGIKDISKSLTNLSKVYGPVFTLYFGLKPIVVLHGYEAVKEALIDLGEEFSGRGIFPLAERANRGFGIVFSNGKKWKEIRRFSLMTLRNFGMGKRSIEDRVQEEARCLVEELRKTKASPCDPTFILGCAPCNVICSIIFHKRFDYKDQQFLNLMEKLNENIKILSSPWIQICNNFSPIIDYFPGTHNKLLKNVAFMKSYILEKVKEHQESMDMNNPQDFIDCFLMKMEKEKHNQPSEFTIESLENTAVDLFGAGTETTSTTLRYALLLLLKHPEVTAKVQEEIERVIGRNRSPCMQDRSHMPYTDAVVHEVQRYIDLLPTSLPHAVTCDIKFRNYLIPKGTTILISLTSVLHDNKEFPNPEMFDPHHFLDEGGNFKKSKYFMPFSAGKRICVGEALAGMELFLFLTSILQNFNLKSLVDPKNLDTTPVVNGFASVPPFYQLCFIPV

Chain of Calcium and integrin-binding protein 1 (Homo sapiens) (Q99828 whole entry, looked up): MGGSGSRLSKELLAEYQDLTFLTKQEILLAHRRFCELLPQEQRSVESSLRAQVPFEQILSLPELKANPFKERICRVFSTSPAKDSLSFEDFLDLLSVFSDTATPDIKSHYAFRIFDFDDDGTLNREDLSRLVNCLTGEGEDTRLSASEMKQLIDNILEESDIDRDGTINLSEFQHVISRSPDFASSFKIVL

In the case of `COc1ccc(CCC(C)=O)cc1`, the Potency entry in experiment [1], in experiment [2], in experiment [3], in experiment [4] and in experiment [5] was “inactive” in each case.
As to `CCN1CCCC1CN` (stereo not given), the Potency result in experiment [1], in experiment [2], in experiment [3], in experiment [4] and in experiment [5] was “inactive” in each case.
`C/C=C(/C(=C/C)c1ccc(OC(C)=O)cc1)c1ccc(OC(C)=O)cc1`: the Potency result in experiment [1], in experiment [2] and in experiment [4] was “inactive” throughout. For the same molecule, the Potency was 8.91 µM (active) in experiment [3] and 17.4 µM (active) in experiment [5].
In the case of `O=C1CC2(CCCC2)CC(=O)N1`, the Potency entry in experiment [1], in experiment [2], in experiment [3], in experiment [4] and in experiment [5] was “inactive” each time.
For `NS(=O)(=O)c1ccc(N2CCCCS2(=O)=O)cc1`, the Potency result in experiment [1], in experiment [2], in experiment [3], in experiment [4] and in experiment [5] was “inactive” each time.
With `CCOC(=O)NNc1ccc(N(CC)CC(C)O)nn1` (stereo not given), the Potency result in experiment [1], in experiment [2], in experiment [3], in experiment [4] and in experiment [5] was “inactive” each time.
`CC1CN(c2cc3c(cc2F)c(=O)c(C(=O)O)cn3-c2ccc(F)cc2F)CCN1` (stereo not given): the Potency result in experiment [1] was “inactive”. Moreover, the activity change, negative = inhibition in experiment [2] is -17% [at 3.88 µM]; in experiment [4] it was -0.861% [at 4.83 µM]; in experiment [5], 17.6% [at 4.83 µM]. Moreover, the % pathology change, negative = correction in experiment [3] is -2.29% [at 4.63 µM].
For the molecule `CCNC(=O)[C@@H]1CCCN1C(=O)[C@H](CCCN=C(N)N)NC(=O)[C@H](CC(C)C)NC(=O)CNC(=O)[C@H](Cc1ccc(O)cc1)NC(=O)[C@H](CO)NC(=O)[C@H](Cc1c[nH]c2ccccc12)NC(=O)[C@H](Cc1cnc[nH]1)NC(=O)[C@@H]1CCC(=O)N1` ([pGlu]HWSYGLRP-NHEt), the Potency result in experiment [1], in experiment [2], in experiment [3], in experiment [4] and in experiment [5] was “inactive” throughout.
As for `Cc1cc(C(C)(C)C)c(O)c(C(C)(C)C)c1`, the Potency entry in experiment [1], in experiment [2], in experiment [3], in experiment [4] and in experiment [5] was “inactive” throughout.
`Cc1sccc1Br`: the Potency entry in experiment [1], in experiment [2], in experiment [3], in experiment [4] and in experiment [5] was “inactive” in each case.
As to `O=C1[C@@H]2[C@H]3CC[C@H](C3)[C@@H]2C(=O)N1CCCCN1CCN(c2ncccn2)CC1`, the Potency entry in experiment [1], in experiment [2], in experiment [3] and in experiment [5] was “inactive” throughout. The Potency in experiment [4] was 15.5 µM (active).
For `N#Cc1cc(NC(=O)C(=O)O)c(Cl)c(NC(=O)C(=O)O)c1`, the Potency entry in experiment [1], in experiment [2], in experiment [3], in experiment [4] and in experiment [5] was “inactive” throughout.
For `O=c1[nH]c2ccccc2c(=O)n1CCCl`, the Potency result in experiment [1], in experiment [2], in experiment [3], in experiment [4] and in experiment [5] was “inactive” each time.
For the molecule `CC(=O)Nc1ccc(S(=O)(=O)Nc2cc(C)on2)cc1`, the Potency result in experiment [1], in experiment [2], in experiment [3], in experiment [4] and in experiment [5] was “inactive” each time.
Take `CN(C)CCN(Cc1ccsc1)c1ccccn1`: the Potency entry in experiment [1], in experiment [2], in experiment [3] and in experiment [5] was “inactive” in each case. In experiment [4], the Potency is 6.92 µM (active).
With `NS(=O)(=O)c1cc(C(=O)NN2C[C@H]3[C@H]4CCC(C4)[C@H]3C2)ccc1Cl`, the Potency entry in experiment [1], in experiment [2], in experiment [3], in experiment [4] and in experiment [5] was “inactive” each time.
For the molecule `C[N+](C)(CCOc1ccccc1)Cc1cccs1`, the Potency result in experiment [1], in experiment [2], in experiment [3] and in experiment [5] was “inactive” throughout. Also, the Potency in experiment [4] was 0.123 µM (active).
Take `Cc1ccccc1N1CCN(CCc2nnc3n2CCCC3)CC1`: the Potency result in experiment [1], in experiment [2], in experiment [3] and in experiment [5] was “inactive” in each case. For the same molecule, the Potency in experiment [4] was 13.8 µM (active).
For the molecule `O=C(Oc1ccccc1)c1ccccc1O`, the Potency entry in experiment [1], in experiment [2], in experiment [3], in experiment [4] and in experiment [5] was “inactive” throughout.
With `Nc1nc2ccccc2n1Cc1ccc(F)cc1`, the Potency result in experiment [1], in experiment [2], in experiment [3] and in experiment [5] was “inactive” in each case. The Potency in experiment [4] was 0.0977 µM (active).
Turning to `OC1(c2ccc(Cl)c(C(F)(F)F)c2)CCN(CCCC(c2ccc(F)cc2)c2ccc(F)cc2)CC1`, the Potency entry in experiment [1] and in experiment [2] was “inactive” in each case. The Potency is 4.47 µM (active) in experiment [3], 1.23 µM (active) in experiment [4] and 15.5 µM (active) in experiment [5].
`CC(CC(C#N)(c1ccccc1)C(C)C)N(C)C` (stereo not given): the Potency entry in experiment [1], in experiment [2], in experiment [3] and in experiment [5] was “inactive” throughout. Besides, the Potency in experiment [4] is 8.71 µM (active).
In the case of `O=C(CO)[C@@H](O)[C@H](O)[C@@H](O)CO`, the Potency result in experiment [1], in experiment [2], in experiment [3], in experiment [4] and in experiment [5] was “inactive” in each case.
For the molecule `COCCc1ccccn1`, the Potency result in experiment [1], in experiment [2], in experiment [3], in experiment [4] and in experiment [5] was “inactive” throughout.
With `COc1cc(OC)nc(O[C@H](C(=O)O)C(OC)(c2ccccc2)c2ccccc2)n1`, the Potency entry in experiment [1], in experiment [2], in experiment [3], in experiment [4] and in experiment [5] was “inactive” each time.
Regarding `COc1cc(/C=C/C(N)=O)cc(OC)c1OC`, the Potency entry in experiment [1], in experiment [2], in experiment [3], in experiment [4] and in experiment [5] was “inactive” each time.
For the molecule `C[C@@H]1CCC[C@H](C)N1CCCC(O)(c1ccccc1)c1ccccn1` (stereo not given in full), the Potency result in experiment [1], in experiment [2], in experiment [3] and in experiment [5] was “inactive” throughout. In experiment [4], the Potency was 0.871 µM (active).
Turning to `COc1cc2c(cc1OC)C(=O)CC2`, the Potency result in experiment [1], in experiment [2], in experiment [3], in experiment [4] and in experiment [5] was “inactive” throughout.
For the molecule `O=C(CCCl)NCCc1ccccc1`, the Potency result in experiment [1], in experiment [2], in experiment [3], in experiment [4] and in experiment [5] was “inactive” in each case.
With `CCCC(=O)O[C@]1(C(=O)CC)CC[C@H]2[C@@H]3CCC4=CC(=O)CC[C@]4(C)[C@H]3[C@@H](O)C[C@@]21C`, the Potency result in experiment [1], in experiment [2] and in experiment [3] was “inactive” throughout. The Potency in experiment [4] is 12.3 µM (active); in experiment [5], 17.4 µM (active).
Take `C=C(C)C(=O)OCC(O)CO` (stereo not given): the Potency entry in experiment [1], in experiment [2], in experiment [3], in experiment [4] and in experiment [5] was “inactive” throughout.
Take `Cc1cccc(OCC(O)CNC(C)(C)C)c1C` (stereo not given): the Potency result in experiment [1], in experiment [2], in experiment [3] and in experiment [5] was “inactive” in each case. In addition, in experiment [4], the Potency is 11 µM (active).
For `O=C(O)c1cn(C2CC2)c2cc(Cl)c(F)cc2c1=O`, the Potency entry in experiment [1], in experiment [2], in experiment [3], in experiment [4] and in experiment [5] was “inactive” each time.
